Screening results deposited in PubChem by National Center for Advancing Translational Sciences (NCATS).
GPT2 inh – inhibitors of human GPT2 alanine aminotransferase; Q8TD30; Recombinant GPT2, coupled pyruvate oxidase/HRP Amplex Red fluorescence; Potency, µM (doses to about 57.7 µM), inactives show at the highest dose activity change, negative = inhibition, most hits filed as inhibitors; 100,000 compounds, 0.25% hits; also: nearly all actives have a fitted effect of over 60% in size
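Inhibition is scored from Amplex Red fluorescence generated when pyruvate oxidase and HRP act on pyruvate released by GPT2. Reactions contain 10ng/uL enzyme, 250uM a-KG and 2mM L-alanine and run 30 min at room temperature.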
NPR1 antag – blocks ANP-stimulated signaling of human Npr1 receptor; P16066; HEK293 hNpr1 GloSensor cGMP, ANP-stimulated luminescence; Potency, µM (series often up to 46.3 µM), inactives show top-dose activity change, negative = inhibition, hits mostly inhibitors; 76,000 compounds, 1.6% hits; AID 1347048; calls by dose curve; also: nearly all actives have a fitted effect of over 60% in size
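Compound pre-incubated 30 min at room temperature on GloSensor-loaded HEK293 cells stably carrying hNpr1 and the pGS-40F cGMP biosensor. Stimulation uses hNppA at 0.1 nM final; luminescence is taken at baseline and 20 min post-agonist.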
Luciferase inh – Photinus pyralis luciferase inhibition. 76,000 compounds, 2.5% hits. AID 1347043. P08659. purified P. pyralis luciferase, luminescence, biochemical. Potency, µM (doses to about 115 µM), hits mostly inhibitors; also: nearly all actives have a fitted effect of over 65% in size
Target sequence (P08659 whole entry, looked up): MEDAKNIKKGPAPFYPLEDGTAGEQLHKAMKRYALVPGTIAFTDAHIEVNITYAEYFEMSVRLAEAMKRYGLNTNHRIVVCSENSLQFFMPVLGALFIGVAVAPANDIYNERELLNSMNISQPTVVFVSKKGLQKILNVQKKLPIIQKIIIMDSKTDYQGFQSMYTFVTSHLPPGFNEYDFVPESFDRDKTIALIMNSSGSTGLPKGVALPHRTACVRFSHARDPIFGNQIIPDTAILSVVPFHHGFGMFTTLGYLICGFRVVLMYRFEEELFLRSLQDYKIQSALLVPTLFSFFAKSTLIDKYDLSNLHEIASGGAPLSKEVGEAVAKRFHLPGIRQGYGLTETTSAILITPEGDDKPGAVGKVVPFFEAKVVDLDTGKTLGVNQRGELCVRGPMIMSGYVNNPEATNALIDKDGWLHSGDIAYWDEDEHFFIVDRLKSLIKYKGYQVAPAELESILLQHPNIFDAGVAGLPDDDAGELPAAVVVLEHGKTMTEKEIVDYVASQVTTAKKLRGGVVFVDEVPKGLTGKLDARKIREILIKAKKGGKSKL
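Cell-free enzyme assay, 10nM P. pyralis luciferase, luciferin and ATP each at 10uM. Inhibition profiled over a 6-point titration, read as luminescence.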
HEK cytotox – kills HEK 293 cells; HEK 293 viability, ATP luminescence (CellTiter-Glo), 48-72 h; Potency, µM (top dose mostly 115 µM), for the others: at the top dose activity change, negative = cytotoxicity, usual class: inhibitors; 94,000 compounds, 6.6% hits; AID 1345083; also: nearly all actives have a fitted effect of over 60% in size
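Viability of HEK 293 cells, plated at 250 cells/well, was judged by cellular ATP after compound treatment for 48 or 72 hr. Luminescence was imaged 10 min after CellTiter-Glo addition at room temperature.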
NIH3T3 tox – cytotoxic compounds in NIH 3T3 cells; NIH 3T3 viability, CellTiter-Glo ATP luminescence, 48-72 h; 94,000 compounds, 4.3% hits; Potency, µM (series often up to 96.7 µM), for the others: at the top dose activity change, negative = cytotoxicity, most hits filed as inhibitors; AID 1345082; also: nearly all actives have a fitted effect of over 55% in size
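NIH 3T3 cells at 400 cells/well received 23 nL of compound by pintool and were incubated 48 or 72 h at 37 °C. Viability was read as ATP-coupled CellTiter-Glo luminescence.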
* hit, by the source's call; i = inactive; ? = inconclusive; / = no result given; ! = a repeat was not active; [ ] = dose if it differs, or a comment. The list is not random: actives were taken first. Their share in the collection is about 10%. Unless noted, calls follow the shape of the dose curve; as a rule, active = well fitted curve in the direction sought with a large enough effect; inconclusive = small, poorly fitted or top-dose-only effect, or another doubt; inactive = no such curve, though single readings can be large; an effect the other way counts as inactive or inconclusive. % is scaled to controls: 0 for no effect and ±100 for the full control effect; potency is read from the fitted curve at half-maximal effect.

SMILES | GPT2 inh | NPR1 antag | Luciferase inh | HEK cytotox | NIH3T3 tox
COc1cc2c(cc1OC1CCCC1)NC(=O)C21CCN(Cc2ccccc2O)CC1 | -3.1%[88.5 µM] | -20.4%[70.6 µM] | i | 39.8µM* | 22.4µM*
Cn1nc(-c2cccs2)cc1[C@H]1CN2CC[C@H]1C[C@@H]2CNC(=O)NCc1ccccc1 | -3.6% | 0.1% | i | -15.4% | -29.8%
CC1NCCOC1c1ccccc1 (configuration not stated) | 2.0% | / | / | / | /
O=C1NC2(CN(Cc3ccncc3)C2)Oc2ccccc21 | i | 11.6%[70.6 µM] | i | -15.9%[172 µM] | ?
CCCNC(=O)OC[C@H]1C[C@@H]2CCN1C[C@@H]2c1cc(-c2ccccc2OC)nc(C)n1 | -8.8%[88.5 µM] | 5.4%[70.6 µM] | i | ? | 63.1µM*
C=C[C@H]1CN2CC[C@H]1C[C@@H]2CNC(=O)Nc1ccc(Br)cc1 | -3.2%[88.5 µM] | -5.6%[70.6 µM] | i | 56.2µM* | ?
Cc1nc(-c2ccc(F)cc2)cc([C@H]2CN3CC[C@H]2C[C@@H]3CNC(=O)NCc2ccccc2)n1 | 3.7% | 1.7% | i | ? | ?
COc1ccccc1-c1cc([C@H]2CN3CC[C@H]2C[C@@H]3COC(=O)NC2CCCCC2)nc(C)n1 | -30.6% | -1.9% | i | 11.2µM* | ?
C=C[C@H]1CN2CC[C@H]1C[C@@H]2CNC(=O)Nc1ccc(Oc2ccccc2)cc1 | i | 3.8%[70.6 µM] | i | 100µM* | ?
O=C(O)C1=NOC2CN(Cc3ccccc3)CC12 (configuration not stated) | 2.4%[88.5 µM] | / | / | i | i
C=C[C@H]1CN2CC[C@H]1C[C@@H]2CNC(=O)c1cc(OC)c(OC)c(OC)c1 | -5.9%[88.5 µM] | 2.5%[70.6 µM] | i | ? | 44.7µM*
Cn1nc(-c2ccc3ccccc3c2)cc1[C@H]1CN2CC[C@H]1C[C@@H]2CNC(=O)Nc1ccccc1 | -2.7% | 0.2% | i | ? | 20µM*
CCOC(=O)[C@@H]1[C@H]2c3ccccc3N(CCOC)C(=O)[C@H]2N(C(=O)CC(C)C)[C@@H]1c1ccccc1 | / | / | / | 39.8µM* | ?
Cn1nc(-c2ccc3ccccc3c2)cc1[C@H]1CN2CC[C@H]1C[C@@H]2CNC(=O)Nc1cccc(C#N)c1 | i | 3.8% | i | ? | 44.7µM*
COc1cc2c(cc1-c1ccc(N3CCN(C)CC3)nc1)NC(=O)C21CCN(C(C)=O)CC1 | ? | 0.5% | i | -9.5% | ?
O=C(Nc1ccccc1)Nc1ccc2n(c1=O)C[C@H]1C[C@@H]2CN(C(=O)c2cccs2)C1 | 2.5%[88.5 µM] | -1.5%[70.6 µM] | 5.62µM* | ? | ?
CC1=CC2/C=C(\C)CCC(O)C(O)/C=C/C(=O)OC23C(=O)NC(CC(C)C)C3C1C (configuration not stated) | 3.1%[27.3 µM] | / | / | / | /
O=C1NCCCCCCN(Cc2cccnc2)[C@H]2CCC[C@@H]12 | i | 0.7% | i | -11.9% | ?
Cn1cc(CN2CCOC[C@H](O)C2)c2ccccc21 | -9.1%[88.5 µM] | 3.8%[70.6 µM] | i | 63.1µM* | 89.1µM*
Nc1ccc(Cl)cc1C(=O)c1ccccc1F | -5.5% | / | / | / | /
C[C@H]1C(=O)O[C@@H]2CCN3CC=C(COC(=O)[C@](C)(O)[C@]1(C)O)[C@H]23 | i | / | / | / | /
O=C1N(c2ccccn2)C[C@H]2CN(Cc3ccc(F)cc3)CCN12 | i | -18.0%[70.6 µM] | 25.1µM* | -25.6%[172 µM] | -29.5%[138 µM]
COc1cc2c(cc1OCc1ccccc1)NC(=O)C21CCN(c2ncccn2)CC1 | 1.0%[88.5 µM] | -26.6%[70.6 µM] | i | ? | ?
Cc1nc(-c2ccccc2Br)cc([C@H]2CN3CC[C@H]2C[C@@H]3CNC(=O)Nc2ccc(Cl)cc2)n1 | 1.1% | -5.6% | i | 22.4µM* | 35.5µM*
C=C[C@H]1CN2CC[C@H]1C[C@@H]2CNC(=O)Nc1ccc(OC(F)(F)F)cc1 | -0.7%[88.5 µM] | -0.2%[70.6 µM] | i | -11.6%[172 µM] | ?
SMILES | GPT2 inh | NPR1 antag | Luciferase inh | HEK cytotox | NIH3T3 tox
CN(C)c1ccc(C(=O)NC[C@H]2C[C@@H]3CCN2C[C@@H]3CN(C)c2ccccc2)cc1 | i | -6.0%[70.6 µM] | i | ? | ?
Cc1nc(-c2ccc(F)cc2)cc([C@H]2CN3CC[C@H]2C[C@@H]3CNC(=O)Nc2cccc(C#N)c2)n1 | -9.8% | -15.0% | i | ? | 22.4µM*
Cc1ccc(CN2C[C@@H]3C(C(N)=O)=NO[C@@H]3C2)nc1 | -16.3%[88.5 µM] | 8.3%[70.6 µM] | i | -9.2%[230 µM] | 112µM*
CCC(CC)c1cc([C@H]2CN3CC[C@H]2C[C@@H]3CNC(=O)Nc2ccc(C(C)=O)cc2)nc(-c2ccncc2)n1 | i | 4.8% | i | 25.1µM* | 17.8µM*
COc1cc2c(cc1OCc1ccccc1)N([S+](=O)([O-])c1cccnc1)CC21CCN(C)CC1 | 0.6% | 1.8% | i | ? | 14.1µM*
COc1ccc(C(=O)N2CC3(CCN(C)CC3)c3cc(OC)c(OCc4ccccc4)cc32)cn1 | -6.4% | 4.5% | i | 79.4µM* | ?
O=C(Nc1ccc2n(c1=O)C[C@H]1C[C@@H]2CN(Cc2ccc(F)cc2)C1)c1cccs1 | ? | ? | ? | 25.1µM* | ?
COc1cc2c(cc1OCc1ccccc1)N(C(=O)COc1ccccc1C(N)=O)CC21CCN(C)CC1 | -2.6% | 4.4% | i | 39.8µM* | 22.4µM*
COc1cc2c(cc1CCc1ccccc1)N(C(=O)C(C)C)CC21CCN(C(C)=O)CC1 | ? | 4.4%[70.6 µM] | i | 89.1µM* | -98.1%[138 µM]
COCC(=O)NC[C@H]1C[C@@H]2CCN1C[C@@H]2c1cc(C2CCCCC2)nn1C | -16.1%[88.5 µM] | -2.1%[70.6 µM] | i | 0.0%[172 µM] | -11.1%[174 µM]
COc1ccc(NC(=O)NC[C@H]2C[C@@H]3CCN2C[C@@H]3c2cc(-c3cccs3)nn2C)cc1 | 0.5% | 3.1% | i | ? | ?
COc1cc2c(cc1Oc1ccccc1)NC(=O)C21CCN(c2ncc(C(C)C)cn2)CC1 | -20.5% | 6.9% | i | ? | ?
COc1ccccc1-c1cc([C@H]2CN3CC[C@H]2C[C@@H]3CNC(=O)CCC(=O)O)nc(C)n1 | i | -0.7% | i | -7.8% | -9.6%
CCC(CC)c1cc([C@H]2CN3CC[C@H]2C[C@@H]3CNC2CCN(C)CC2)nc(-c2ccncc2)n1 | i | -7.9% | i | 14.1µM* | 17.8µM*
Cc1nc(-c2ccccc2Br)cc([C@H]2CN3CC[C@H]2C[C@@H]3CNC(=O)Nc2cccc(C#N)c2)n1 | -10.3% | -4.6% | i | 22.4µM* | 28.2µM*
COc1cc2c(cc1CCc1ccccc1)N(C(=O)c1ccnn1C)CC21CCN(C(C)=O)CC1 | -1.1% | 2.1% | i | ? | ?
COc1ccc2c(c1)C1(CCN(S(=O)(=O)c3cccc(Cl)c3)C1)C(=O)N2C (configuration not stated) | i | -0.2% | i | ? | ?
CCC(CC)c1cc([C@H]2CN3CC[C@H]2C[C@@H]3CNC(=O)COC)nc(-c2ccncc2)n1 | -3.3% | 2.7% | i | -14.1% | ?
CC(C)N1CC2CCC(C1)N2CC1CCCC1 | ? | / | / | -13.7%[230 µM] | -1.0%[174 µM]
